Measurements from PubChem BioAssay AID652067 (The Scripps Research Institute Molecular Screening Center, 2013).
In all, about 370,000 compounds went through this assay and about 5,400 (1.5%) were called active. Only a selection was taken, and actives are over-represented in it overall. Unmarked numbers belong to inactive results.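 How the source made its calls: active means activation above the mean of all tested compounds plus 3 SD (cut at about 5.5% in these data); inactive means the rest.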

Each compound was assayed on DAF-12 nuclear receptor (Haemonchus contortus) (assay: H. contortus DAF-12 nuclear receptor activators, primary screen, cell-based, luminescence, HEK293, lit1-tk-luc reporter (AID 652067;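 further: 100% = response to 3 µM Δ7-dafachronic acid high control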)). Conditions: HEK293 hcDAF-12 lit1-tk-luc reporter, at 6.8 µM, active compounds read high, 0% DMSO, 100% Δ7-dafachronic acid.

| SMILES | activation |
| --- | --- |
| CN1C(=O)/C(=N/OC(=O)c2ccccc2Br)c2ccccc21 | -0.66% |
| O=S(=O)(c1ccc(Br)cc1)c1nc(-c2ccccc2)oc1N1CCOCC1 | 1.01% |
| C/C(=N\NC(=S)NC1CCCCC1)c1ccc(C)o1 | -1.13% |
| Cc1cc(C)c(/C=C2\C(=O)Nc3ccccc32)[nH]1 | 6.61% (active) |
| O=C(/C=C/c1cnc2ccccc2n1)NC1CCCCCC1 | 8.85% (active) |
| OC(c1ccccc1)(c1ccccc1)C1CCN(CCCOc2ccc(-c3ccsc3)cc2)CC1 | 0.49% |
| Clc1ccc(-c2cc(-c3ccccn3)on2)c(Cl)c1 | 12.3% (active) |
| O=C(c1ccc2c(c1)N(Cc1ccc(F)cc1)C(=O)c1ccccc1S2(=O)=O)N1CCN(c2ccccn2)CC1 | -2.49% |
| COc1cccc(Nc2nc(N)c([N+](=O)[O-])c(NCc3ccco3)n2)c1 | -3.76% |
| CC(C)n1c(NCc2c[nH]c3ccccc23)nc2ccccc21 | 1.49% |
| COC(=O)[C@]12C[C@H](CC(=O)NCc3ccccc3)C(=O)N(CCc3ccc(OC)c(OC)c3)C1=C[C@H](C(C)(C)C)O[C@@H]2C | -2.1% |
| Nc1nonc1C(=O)NCCc1ccccc1 | -1.41% |
| Cc1ccc(OCc2nnc(SC/C=C/c3ccccc3)n2Cc2ccco2)cc1 | -1.14% |
| CCc1ccc2oc(-c3ccc(N)cc3)nc2c1 | 11.8% (active) |
| C[C@H](C(=O)N(C)c1ccccc1)[C@@H](O)c1ccc(Cl)cc1 | -1.63% |
| O=C(Cc1c[nH]c2ccccc12)N/N=C/c1cccc(F)c1 | -2.14% |
| C/C(=N\N(C)C)c1ccc(OCCOc2ccc([N+](=O)[O-])cc2)cc1 | -0.12% |
| C=CCn1c(=NC(=O)c2cccs2)sc2cc(NC(C)=O)ccc21 | 6.19% (active) |
| O=C(Nc1ccc(Cl)cc1)C1c2cccc[n+]2CC(=O)N1Cc1ccc2c(c1)OCO2 (stereo not given) | 6.69% (active) |
| CN(CC(=O)Nc1ccc(Cl)cc1)C(=O)CNC(=O)c1ccc2ccccc2c1 | 6.25% (active) |
| CCC[C@H]1C(=O)CC[C@@]23CCCN2C(=O)CCC[C@@H]13 | 0.52% |
| O=C(NCCc1ccccc1)Oc1ccc(Cl)cc1 | 2.6% |
| C=CCC[C@@H](Cc1ccc(F)cc1)C(=O)OC[C@H](Cc1c[nH]c2ccccc12)NC(=O)[C@@H](CC=C)CC(=O)N(CCO)Cc1ccccc1 | -2.25% |

| SMILES | activation |
| --- | --- |
| O=C1CC[C@@]23CCCN2C(=O)CCC[C@H]3[C@H]1Cc1ccccc1 | -0.12% |
| Cc1cc(OCc2cc(C(=O)NCc3cc(C(C)C)no3)no2)cc(C)c1Cl | 8.95% (active) |
| CC(C)Nc1nnc(SCC(=O)c2c[nH]c3ccccc23)s1 | 4.15% |
| O=C(NCc1ccco1)/C(=C/c1ccco1)NC(=O)c1ccccc1 | -0.96% |
| Cc1cccc(C)c1NC(=O)COC(=O)c1c(C)nn(-c2ccccc2)c1C | -1.2% |
| CC(C)c1ccc(/C=C2\NC(=O)NC2=O)cc1 | -2.26% |
| CC(=O)c1ccc(N=C2SCCCN2C(=O)C2CCCCC2)cc1 | 1.46% |
| Cc1ccccc1NC(=O)N1CCCC1C(=O)NCc1ccccc1 (stereo not given) | 0.56% |
| COC(=O)C1=C(C)N(Cc2ccccc2C(F)(F)F)C(=NCc2ccc(C(F)(F)F)cc2)NC1c1ccc(F)cc1 (stereo not given) | -0.44% |
| O=C(NCCc1c[nH]c2ccccc12)OCc1cn(-c2c(F)cccc2F)nn1 | 3% |
| Clc1ccc(-n2c(COc3ccccc3)nnc2SCc2nc3ccccc3[nH]2)cc1 | -0.51% |
| O=C(CSc1nnc(-c2ccccn2)n1-c1ccccc1)Nc1ccc2cn[nH]c2c1 | 1.82% |
| Cc1nc2cc(NCc3cccs3)ccc2n1C | 1.2% |
| O=C(CC1SCCNC1=O)Nc1ccc(Cl)cc1 (stereo not given) | 1.04% |
| CCCCCCCCNS(=O)(=O)/C=C/c1cc(C)ccc1CNC(=O)OC(C)(C)C | -0.7% |
| CC(CCN1CCC(C(O)(c2ccccc2)c2ccccc2)CC1)Oc1ccc(Cl)cc1 (stereo not given) | 4.67% |
| O=C(CSC(=S)N1CCCCC1)c1c(F)cccc1F | 6.39% (active) |
| C=CCNc1nc(Nc2ccc(Cl)cc2)nc(OC)n1 | -0.18% |
| COc1ccc(-n2c(COc3ccccc3)nnc2SCC(=O)Nc2ccc3c(c2)OCO3)cc1 | -3.31% |
| CCCn1cc(SCC(N)=O)c2ccccc21 | 2.17% |
| C=CC1=CCN(S(=O)(=O)C(C)(C)C)[C@@H]1CCO | -0.05% |
| Cc1ccc(-c2nnc(SCC(=O)Nc3ccc(Oc4ccccc4)cc3)n2Cc2ccco2)cc1 | -2.76% |
| O=C(NC(Cc1c[nH]c2ccccc12)C(=O)O)/C(=C/c1ccco1)NC(=O)c1ccccc1 (stereo not given) | 6.62% (active) |

| SMILES | activation |
| --- | --- |
| O=C(Nc1cccn(Cc2c(Cl)cccc2Cl)c1=O)c1ccc(Cl)cc1 | -0.98% |
| COc1ccc(C2CC(c3ccccc3)=NN2C(=O)c2ccc(Cl)c([N+](=O)[O-])c2)cc1 (stereo not given) | 0.35% |
| CC(=O)c1cccc(NC(=O)COc2ccc(S(=O)(=O)N3CCOCC3)cc2)c1 | -0.45% |
| CCOC(=O)c1c(NC(=O)C2(C)Cc3ccccc3C(=O)O2)sc2c1CCCC2 (stereo not given) | -3.38% |
| Cc1cc2ncn(CCCCOc3ccccc3)c2cc1C | -1.91% |
| CSc1nc2nc3c(c(=O)n2[nH]1)CCC3 | 0.72% |
| COC(=O)C[C@H]1CC[C@H]2[C@H](COc3ccc(NC(=O)C4CC4)cc3C(=O)N2C)O1 | 0.16% |
| CCOc1ccc(NC(=O)C2CCCN(C(=O)Nc3ccccc3)C2)cc1 (stereo not given) | -0.89% |
| Fc1ccc(CNc2nc3ccccc3n3nnnc23)cc1 | 5.66% (active) |
| Cc1cccc(NC(=O)c2ccc3ccccc3n2)n1 | 9.6% (active) |
| CC(OC(=O)c1cc2ccccc2[nH]1)C(=O)N(C)c1ccccc1 (stereo not given) | 2.38% |
| O=C(Nc1cccc2cccnc12)c1ccc2sc([C@H]3C[C@H](O)[C@@H](CO)O3)nc2c1 | -3.24% |
| COc1cccc(C(NC(C)=O)c2nc(-c3cnc4ccccc4c3)cs2)c1 (stereo not given) | -2.08% |
| CCOC(=O)CNC(=O)N(C)[C@H]1C[C@H]2c3[nH]c4c(-c5ccc6c(c5)OCO6)cccc4c3CCN2C(=O)[C@H]1[C@H](C)O | -1.87% |
| Cc1csc(SCC(=O)Nc2sccc2C#N)n1 | 6.55% (active) |
| CCOC(=O)CNC(=O)CSc1ncccc1-c1nc2ccccc2[nH]1 | 1.6% |
| C=CCN1C(=O)[C@@H](CC(=O)NCCCCc2ccccc2)[C@]2(C(=O)OCC)CCCCC/C=C/12 | -0.4% |
| COC(=O)[C@]12C[C@H](CC(=O)N3CCOCC3)C(=O)N(Cc3ccc(Cl)cc3Cl)C1=C[C@H](COCc1ccccc1)O[C@@H]2C | -3.03% |
| Cc1cc(C)nc(Nc2n[nH]c(-c3ccccc3N)n2)n1 | 8.9% (active) |
| COC(=O)c1ccc(/C=N/NC(=O)C(=O)N2CCCCCC2)cc1 | -0.19% |
| O=C(NC1CCC1)c1ccc(C#CC2CC2)cn1 | 1.58% |
| N#Cc1ccsc1NC(=O)CN1CCCCC1 | -2.18% |
| O=C(Nc1ccccc1F)c1ccccc1-c1ccccc1 | -2.35% |

| SMILES | activation |
| --- | --- |
| Cc1csc(NC(=O)CN2CCCCCC2)n1 | 0.84% |
| COc1cccc(CSc2nnc(-c3cccnc3)n2Cc2ccccc2)c1 | -1.85% |
| COc1cccc(CC(=O)N2CCN(C(=O)C(=O)c3cccc(C(F)(F)F)c3)CC2)c1 | 1.16% |
| Cc1ccnc(-n2sc3ccccc3c2=O)n1 | 4.36% |
| O=C(NCCCN1CCOCC1)c1cc(-c2ccccc2F)no1 | -0.99% |
| O=C(O)CSCc1nc2ccccc2s1 | 5.6% (active) |
| COc1cccc(-c2cc3nc(NCCOc4ccccc4Cl)n(C)c(=O)c3s2)c1 | -0.41% |
| CC(C)c1cccc(-c2csc(C(O)c3ccccc3)n2)c1 (stereo not given) | 1% |
| N#CC1=C(N)Oc2c(sc3ccccc23)C1c1ccco1 (stereo not given) | 6.9% (active) |
| OC(c1ccccc1)c1nc(-c2cnc3ccccc3c2)cs1 (stereo not given) | 7.43% (active) |
| Nn1c(SCC(=O)N2c3ccccc3Sc3ccccc32)nnc1-c1n[nH]c2c1CCC2 | -2.66% |
| O=C(Cn1ccc([N+](=O)[O-])n1)NCc1cccs1 | 10.1% (active) |
| COC(=O)c1cccc(Cn2ccc3ccc(-c4ccc5ccn(C(=O)c6ccccc6C)c5c4)cc32)c1 | -0.36% |
| COCCCNC(=O)C[C@H]1C[C@@]2(C(=O)OC)C(=C[C@H](C(C)(C)C)O[C@@H]2C)N(Cc2ccc(Cl)cc2Cl)C1=O | 0.08% |
| O=C(C(=O)N1CCC(CNC(=O)c2cccnc2Cl)CC1)c1cccs1 | -0.06% |
| COC(=O)C1[C@H]2SC(C)(C)C(C(=O)OC)N2C(=O)N1Cc1nc2ccccc2s1 (stereo not given in full) | 0.45% |
| O=C(COc1cccc2c1CCNC2=O)NC1CCCCC1 | 0.88% |
| O=[N+]([O-])c1ccc(N/N=C2/CCCCC2c2ccccn2)c([N+](=O)[O-])c1 (stereo not given) | 0.53% |
| CCN(CC)CC(=O)Nc1sc2c(c1C(=O)c1ccccc1C)CCC2 | -0.3% |
| CN(C)c1nc(N)nc(CSc2ccccn2)n1 | 0.13% |
| CN1C(=O)c2cc(NS(C)(=O)=O)ccc2OC[C@@H]2O[C@@H](CC(=O)NCc3ccc(-c4ccccc4)cc3)CC[C@H]21 | 0.33% |
